The record followed here is PubChem BioAssay (Tox21).

“And” between values parts separate entries of the source, which are not always exact repeats. Equal entries are not always repeated. Results filed as inconclusive are left out. A structure can be active in one record and inactive in another. The source made the active and inactive calls. Unless noted, calls come from the whole dose curve.

The target in experiment [1] is Gonadotropin-releasing hormone receptor (Homo sapiens) (UniProt P30968). The experiment can be described thus: Human gonadotropin-releasing hormone receptor (GnRHR) small molecule agonists, calcium flux assay in GnRHR-HEK293 cells (AID 1920063). Note: nearly all actives have a fitted effect of over 35% in size. A digest of the protocol:
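Stable human GnRHR HEK293 line. 18 h plating, then calcium dye for 1 h at 37 C. Agonist-mode compound addition from DMSO stocks; fluorescence monitored 3 min.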

Experiment [2] concerns the target KiSS-1 receptor (Homo sapiens) (UniProt Q969F8). The experiment is described as follows: Human kisspeptin (KISS1R) small molecule agonists, calcium flux assay in KISS1R-HEK293 cells (AID 1920064; active = well fitted activation curve with a large enough effect in the repeat runs). A digest of the protocol: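 After overnight (18 h) culture at 37 C/5% CO2, human KISS1R-HEK293 cells received calcium dye for 1 h, then test compound; emission at 540 nm (excitation 480 nm) was tracked for 3 min.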

The nature of experiment [3]: G protein-coupled receptor (GPCR) small molecule agonists, calcium flux assay: HEK293 wild type cell line counter screen (AID 1920065). A digest of the protocol:
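Following 18 h incubation at 37 C/5% CO2, plates got calcium dye for 1 h; compounds, ATP or DMSO were then pinned in and fluorescence followed kinetically (480/540 nm).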
For orientation: A change in cytosolic calcium serves as a functional read-out for many receptors and channels.

Experiment [4] is described as follows: p53 small molecule agonists, cell-based qHTS assay with human liver microsomes (AID 1963577). In outline: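 Cells carrying a p53-responsive bla reporter were rested 5 h (37 C, 5% CO2) before compound transfer. Human liver microsomes plus NADPH, 0.5 mg/mL final apiece, supplied metabolism during the 16 h 37 C exposure.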
In general terms: qHTS replaces the single test concentration by a dilution series.

The nature of experiment [5]: p53 small molecule agonists, cell-based qHTS assay with rat liver microsomes (AID 1963578). A digest of the protocol:
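Fluorescence from a beta-lactamase reporter under a p53 response element was measured after cells had been incubated 16 h at 37 C with test compound and rat liver microsomes plus NADPH (0.5 mg/mL final each).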

Experiment [6] is described as follows: p53 small molecule agonists, cell-based qHTS assay with human liver microsomes: qHTS cell viability counter screen (AID 1963579). Note: nearly all actives have a fitted effect of over 45% in size. A digest of the protocol: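 Seed p53RE-bla cells at 4,000 per well; incubate 5 h at 37 C; add compound, human liver microsomes and NADPH; incubate 16 h at 37 C; add CellTiter-Glo; after 30 min at room temperature, read luminescence.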

Experiment [7] can be described thus: p53 small molecule agonists, cell-based qHTS assay: qHTS cell viability counter screen (AID 1963581). Note: nearly all actives have a fitted effect of over 45% in size. Note: potency is the fitted concentration of half-maximal effect. In outline:
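qHTS counter screen: 16 h compound exposure at 37 C of p53RE-bla HCT-116 cells (4,000 per well, seeded 5 h prior), cell viability by ATP luminescence.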

A short description of experiment [8]: p53 small molecule agonists, cell-based qHTS assay (AID 1963582; active = well fitted activation curve with a large enough effect in the signal ratio in the repeat runs, not every such curve was filed as active; the % refers to the signal ratio). A digest of the protocol:
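Measured: fluorescence from cleaved LiveBLAzer substrate. System: p53RE-bla cells, 16 h compound treatment at 37 C, 2 h substrate step at room temperature.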

Experiment [9] deals with 5-hydroxytryptamine receptor 2A (Homo sapiens) (UniProt P28223). The experiment can be described thus: 5-hydroxytryptamine receptor 2A (HTR2A) small molecule antagonists, cell-based qHTS assay (AID 1963586). Note: nearly all actives have a fitted effect of over 45% in size. A digest of the protocol: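 CHO cells stably expressing human HTR2A were plated for 18 h at 37 C, then loaded with calcium dye for 1 h. Compounds were preincubated 5 min at room temperature before DOI (4 nM solution) was added. Kinetic fluorescence was read for 3 min.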

Experiment [10] has the same target. The experiment can be described thus: 5-hydroxytryptamine receptor 2A (HTR2A) small molecule agonists, cell-based qHTS assay (AID 1963587). Note: nearly all actives have a fitted effect of over 30% in size. In outline:
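CHO cells stably expressing human HTR2A, plated 18 h, loaded with calcium dye 1 h at 37 C. Agonist mode: compounds added and intracellular calcium fluorescence recorded kinetically for 2 min at 1 sec intervals.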

Experiment [11] has as its target Muscarinic acetylcholine receptor M1 (Homo sapiens) (UniProt P11229). The experiment can be described thus: Cholinergic receptor muscarinic 1 (CHRM1) small molecule antagonists, cell-based qHTS assay (AID 1963588). Note: nearly all actives have a fitted effect of over 40% in size. Note: potency is the fitted concentration of half-maximal effect. A digest of the protocol:
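Compounds were tested at 15 concentrations in three independent runs. Dye-loaded CHRM1-CHO cells were exposed 5 min at room temperature before stimulation by acetylcholine added at 50nM. Intracellular calcium was read kinetically on FDSS for 3 min.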

The target is the same in experiment [12]. The experiment can be described thus: Cholinergic receptor muscarinic 1 (CHRM1) small molecule agonists, cell-based qHTS assay (AID 1963589). Note: nearly all actives have a fitted effect of over 35% in size. In outline:
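Kinetic fluorescence (1 s intervals) of calcium-sensitive dye in human M1 CHO cells after compound addition; cells pre-incubated 18 h at 37 C/5% CO2 and dye-loaded 1 h.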

The nature of experiment [13]: cAMP Responsive Elements (CRE) small molecule agonists, cell-based qHTS assay (AID 1963590). In outline: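 Test agents in DMSO were incubated 3 h at 37 C/5% CO2 with CRE-bla HEK 293T cells seeded 18 h earlier; LiveBLAzer B/G FRET substrate was added and read after 2 h at room temperature.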
A short description of experiment [14]: cAMP Responsive Elements (CRE) small molecule antagonists, cell-based qHTS assay (AID 1963591; active = well fitted inhibition curve with a large enough effect in the signal ratio in the repeat runs, not every such curve was filed as active; the % refers to the signal ratio). In outline: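 Reporter line CRE-bla HEK 293T in dialyzed-FBS DMEM; cells preincubated 18 h, treated 3 h with compound plus NKH477 (0.25 uM final); LiveBLAzer FRET, 2 h RT.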
In experiment [15] the target is Beta-2 adrenergic receptor (Homo sapiens) (UniProt P07550). The experiment is described as follows: Adrenergic beta2 receptor (ADRB2) small molecule antagonists, cell-based qHTS assay (AID 1963592). Note: series mostly up to about 92 µM; nearly all actives have a fitted effect of over 50% in size. In outline:
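Assay format: CHO-ADRB2 cells, 18-20hr seeding at 37C/5% CO2, then compound plus 1nM isoproterenol agonist mix for 0.5hr RT. Homogeneous time-resolved fluorescence cAMP detection after 1hr, expressed as 665/615 nm ratio.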

Experiment [16] shares this target. The experiment can be described thus: Adrenergic beta2 receptor (ADRB2) small molecule agonists, cell-based qHTS assay (AID 1963593).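 Note: CHO cells stably overexpressing human ADRB2.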 A digest of the protocol: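 CHO cells stably over-expressing ADRB2 were plated overnight at 37C, then dosed with compounds plus a stimulation mix containing 100uM IBMX and 25uM Ro-20-1724 for 0.5hr at room temperature. cAMP was measured by HTRF competition, 1hr.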

For experiment [17], the target named is D(2) dopamine receptor (Homo sapiens) (UniProt P14416). The experiment is described as follows: Dopamine D2 receptor (DRD2) small molecule agonists, cell-based qHTS assay (AID 1963594). Note: nearly all actives have a fitted effect of over 35% in size. A digest of the protocol:
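HEK293 cells stably expressing human DRD2, pre-treated with PDE inhibitor Ro20-1724 (0.1 mM final) and compound 10 min at room temperature, then stimulated with NKH477 (200nM […]) for 30 min. cAMP read by HTRF (665/620 nm).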

Experiment [18] has the same target. The experiment can be described thus: Dopamine D2 receptor (DRD2) small molecule antagonists, cell-based qHTS assay (AID 1963595; active = well fitted inhibition curve with a large enough effect in the signal ratio in the repeat runs, with a control signal flat; the % refers to the signal ratio; note: potency is the fitted concentration of half-maximal effect). A digest of the protocol: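 Stable D2 receptor HEK293 line, 24 h after seeding. Compound preincubated 10 min, then quinpirole (12 nM) with forskolin analogue NKH477 (200 nM), 30 min, room temperature. Detection by time-resolved FRET of cAMP.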

The nature of experiment [19]: p53 small molecule agonists, cell-based qHTS assay with rat liver microsomes: qHTS cell viability counter screen (AID 1963580). Note: nearly all actives have a fitted effect of over 45% in size. Note: potency is the fitted concentration of half-maximal effect. In outline: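 Cytotoxicity counter screen: intracellular ATP measured by CellTiter-Glo luminescence in the same wells as the beta-lactamase reporter read, on HCT-116 p53RE-bla cells exposed 16 h at 37 C to compounds with rat liver microsomes and NADPH, each 0.5 mg/mL final.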

Chain of KiSS-1 receptor (Homo sapiens) (Q969F8 whole entry, looked up): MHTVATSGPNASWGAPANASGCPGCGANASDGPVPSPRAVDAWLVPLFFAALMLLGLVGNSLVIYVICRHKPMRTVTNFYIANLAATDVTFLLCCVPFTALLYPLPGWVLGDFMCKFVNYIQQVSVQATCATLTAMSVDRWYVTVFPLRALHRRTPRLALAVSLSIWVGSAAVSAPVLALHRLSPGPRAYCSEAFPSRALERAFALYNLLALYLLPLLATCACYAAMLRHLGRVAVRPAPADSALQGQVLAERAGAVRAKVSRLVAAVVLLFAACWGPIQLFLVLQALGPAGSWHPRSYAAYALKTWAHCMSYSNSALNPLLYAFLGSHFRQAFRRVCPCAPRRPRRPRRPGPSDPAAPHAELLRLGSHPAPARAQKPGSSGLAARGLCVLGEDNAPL
Chain of Gonadotropin-releasing hormone receptor (Homo sapiens) (P30968 whole entry, looked up): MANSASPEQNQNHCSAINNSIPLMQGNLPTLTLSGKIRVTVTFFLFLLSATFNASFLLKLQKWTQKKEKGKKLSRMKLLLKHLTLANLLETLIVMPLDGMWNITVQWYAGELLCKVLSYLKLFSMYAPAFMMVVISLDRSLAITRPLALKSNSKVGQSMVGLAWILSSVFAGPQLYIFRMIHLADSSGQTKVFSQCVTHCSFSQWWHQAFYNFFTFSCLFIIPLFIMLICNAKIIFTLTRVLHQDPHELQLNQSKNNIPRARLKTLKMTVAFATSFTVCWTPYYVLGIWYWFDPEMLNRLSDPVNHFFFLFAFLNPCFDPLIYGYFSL
Chain of 5-hydroxytryptamine receptor 2A (Homo sapiens) (P28223 whole entry, looked up): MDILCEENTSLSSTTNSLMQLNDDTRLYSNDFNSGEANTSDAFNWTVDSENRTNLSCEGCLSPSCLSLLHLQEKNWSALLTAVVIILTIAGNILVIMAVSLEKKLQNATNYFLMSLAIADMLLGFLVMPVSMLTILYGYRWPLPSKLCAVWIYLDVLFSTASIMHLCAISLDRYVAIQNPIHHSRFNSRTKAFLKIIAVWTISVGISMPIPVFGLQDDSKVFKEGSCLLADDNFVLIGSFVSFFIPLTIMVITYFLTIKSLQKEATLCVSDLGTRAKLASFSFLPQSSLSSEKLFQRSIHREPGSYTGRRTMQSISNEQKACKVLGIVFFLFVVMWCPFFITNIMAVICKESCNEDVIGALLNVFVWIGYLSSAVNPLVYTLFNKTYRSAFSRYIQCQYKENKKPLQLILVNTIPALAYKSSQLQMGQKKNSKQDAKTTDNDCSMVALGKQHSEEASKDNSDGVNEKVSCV
Chain of Beta-2 adrenergic receptor (Homo sapiens) (P07550 whole entry, looked up): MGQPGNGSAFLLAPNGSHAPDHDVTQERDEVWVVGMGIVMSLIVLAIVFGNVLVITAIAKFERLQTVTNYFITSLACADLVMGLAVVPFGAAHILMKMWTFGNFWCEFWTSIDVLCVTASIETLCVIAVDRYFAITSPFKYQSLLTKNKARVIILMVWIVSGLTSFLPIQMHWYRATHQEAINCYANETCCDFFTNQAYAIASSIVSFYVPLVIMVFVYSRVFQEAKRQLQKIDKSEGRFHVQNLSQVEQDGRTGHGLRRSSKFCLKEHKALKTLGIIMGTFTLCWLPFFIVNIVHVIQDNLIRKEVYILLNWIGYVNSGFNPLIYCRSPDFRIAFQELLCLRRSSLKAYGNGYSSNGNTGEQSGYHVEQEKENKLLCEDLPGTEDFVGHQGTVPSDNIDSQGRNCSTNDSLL
Chain of D(2) dopamine receptor (Homo sapiens) (P14416 whole entry, looked up): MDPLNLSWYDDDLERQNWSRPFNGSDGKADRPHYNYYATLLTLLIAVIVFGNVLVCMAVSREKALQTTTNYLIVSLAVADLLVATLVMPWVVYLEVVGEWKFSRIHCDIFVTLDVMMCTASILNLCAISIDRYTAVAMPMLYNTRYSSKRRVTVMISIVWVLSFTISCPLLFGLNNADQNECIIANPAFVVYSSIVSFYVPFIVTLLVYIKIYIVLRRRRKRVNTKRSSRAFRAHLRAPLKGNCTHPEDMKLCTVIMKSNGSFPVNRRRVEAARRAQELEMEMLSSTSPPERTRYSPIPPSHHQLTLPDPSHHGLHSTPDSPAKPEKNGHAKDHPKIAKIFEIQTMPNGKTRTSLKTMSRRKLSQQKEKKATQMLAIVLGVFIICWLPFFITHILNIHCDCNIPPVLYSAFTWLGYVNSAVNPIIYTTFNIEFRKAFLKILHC
Chain of Muscarinic acetylcholine receptor M1 (Homo sapiens) (P11229 whole entry, looked up): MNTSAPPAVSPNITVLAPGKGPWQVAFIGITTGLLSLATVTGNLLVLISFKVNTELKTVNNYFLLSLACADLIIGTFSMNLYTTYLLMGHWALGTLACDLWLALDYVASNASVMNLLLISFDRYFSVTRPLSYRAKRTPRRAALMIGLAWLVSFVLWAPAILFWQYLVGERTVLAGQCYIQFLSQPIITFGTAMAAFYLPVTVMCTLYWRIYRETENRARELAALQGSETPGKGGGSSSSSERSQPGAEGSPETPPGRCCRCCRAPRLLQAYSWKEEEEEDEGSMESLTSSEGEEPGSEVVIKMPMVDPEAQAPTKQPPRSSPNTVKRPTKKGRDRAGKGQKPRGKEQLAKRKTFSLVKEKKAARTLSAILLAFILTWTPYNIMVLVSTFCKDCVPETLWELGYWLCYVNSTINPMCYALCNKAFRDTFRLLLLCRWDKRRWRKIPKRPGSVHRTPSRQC

Regarding `C1CNCCN1`, the Potency result in experiment [1], in experiment [2], in experiment [3], in experiment [4], in [5] and in [6] was “inactive” each time. Also, the Potency result in [7], in experiment [8], in experiment [9], in [10], in [12] and in experiment [13] was “inactive” each time. Further, the Potency result in experiment [14], in [15], in experiment [16], in experiment [17] and in experiment [18] was “inactive” in each case. Further, the Potency in [11] is 4.86 µM (active) and inactive.

Take `CCCCCCCCCCCCCCCCCC(=O)OCC(O)CO` (stereo not given): the Potency result in experiment [1], in experiment [3], in experiment [6], in experiment [19], in [7] and in [9] was “inactive” in each case. In addition, the Potency entry in experiment [10], in experiment [11], in [12], in [13], in [14] and in experiment [15] was “inactive” throughout. The Potency result in [16], in [17] and in [18] was “inactive” in each case.

With `COCCc1ccc(OCC(O)CNC(C)C)cc1` (stereo not given), the Potency entry in experiment [1], in [2], in experiment [3], in [4], in [5] and in experiment [6] was “inactive” in each case. Also, the Potency result in experiment [19], in experiment [7], in experiment [8], in experiment [14] and in experiment [18] was “inactive” in each case.

With `O=C(O)C(=O)O`, the Potency result in experiment [1], in experiment [2], in experiment [3], in [6], in experiment [19] and in experiment [7] was “inactive” throughout. The Potency entry in [9], in [10], in experiment [11], in [12], in experiment [13] and in [14] was “inactive” each time. In addition, the Potency result in [15], in [17] and in [18] was “inactive” throughout.

Regarding `O=C(O)CCCC[C@@H]1SC[C@@H]2NC(=O)N[C@@H]21`, the Potency result in experiment [1], in [2], in experiment [3], in experiment [6], in experiment [19] and in experiment [7] was “inactive” throughout. For the same molecule, the Potency result in experiment [9], in experiment [11], in experiment [12], in [13], in experiment [14] and in experiment [15] was “inactive” each time. Also, the Potency entry in experiment [16], in experiment [17] and in experiment [18] was “inactive” each time.

Turning to `CCCCC(CC)COC(=O)C(C#N)=C(c1ccccc1)c1ccccc1` (stereo not given), the Potency result in [1], in [2], in experiment [3], in experiment [4], in experiment [5] and in experiment [6] was “inactive” in each case. For the same molecule, the Potency entry in experiment [19], in [7], in experiment [8], in [9], in [10] and in experiment [12] was “inactive” in each case. Also, the Potency entry in experiment [13], in [14], in [15], in experiment [16], in [17] and in experiment [18] was “inactive” throughout.

With `Cc1cc(C2(c3cc(C)c(O)cc3C)OS(=O)(=O)c3ccccc32)c(C)cc1O`, the Potency result in experiment [1], in experiment [2], in [3], in experiment [5], in experiment [6] and in [19] was “inactive” throughout. The Potency entry in [7], in experiment [8], in experiment [9], in experiment [10], in experiment [11] and in experiment [12] was “inactive” throughout. The Potency entry in experiment [13], in experiment [14], in [15] and in experiment [16] was “inactive” in each case.

For `CC/C(=C(\c1ccccc1)c1ccc(OCCN(C)C)cc1)c1ccccc1`, the Potency entry in experiment [1], in experiment [2], in [3], in [4], in experiment [5] and in [6] was “inactive” throughout. Moreover, the Potency result in experiment [13], in experiment [14] and in experiment [17] was “inactive” throughout. In addition, the Potency in [19] was 1.83 µM (active) and 28.8 µM (active) and inactive; in [7], “inactive and 51.3 µM (active)”; in [18] it was 38.9 µM (active) and 61.1 µM (active).
